Results with a measured potency or affinity are listed apart.
What follows are compounds tested against KSHV LANA C-terminal domain (residues 932-1162) binding to LBS DNA (UniProt O40947) (assay: KSHV LANA DNA-binding disruption – biochemical, fluorescence polarization, cherry-picked samples, dose response (AID 504725)). Conditions: MBP-C-LANA / FAM-LBS DNA fluorescence polarization, percent change from plate compound-well median; series mostly up to 35 µM; activity change, negative = inhibition: at the top concentration; call rule not given here.

Activity change, negative = inhibition, inactive:
COC(=O)\C(C(C)=O)=C(/C=C/C=C/C=C/N(C)C)N(C)C 0.45%
Cc1ccc(-c2nnn(CC(=O)NC3CCN(Cc4ccccc4)CC3)n2)cc1 -2.48%
COC(=O)c1sc(C(F)(F)F)c(-c2ccccc2)c1S(=O)(=O)N1CCOCC1 0.068%
Cc1noc(C)c1CSCC(=O)Nc1nc2c(F)cc(F)cc2s1 -1.36%
CCOC(=O)c1ccc[n+](CC(=O)c2ccc(OC)cc2)c1 -1.03%
O=c1[nH][nH]cc1C=Nc1ccc(Cl)cc1Cl 0.414%
C/C(=N\NC(=O)CCc1c(C)n[nH]c1C)c1ccc([N+](=O)[O-])cc1 3.11%
COc1cccc(OCCNc2ccc([N+](=O)[O-])cn2)c1 2.33%
Nc1ccc(C(=O)Nc2ccc3c(O)cc(S(=O)(=O)O)cc3c2)cc1 -11.2%
CC(C)C(=O)N1CCN(c2ccccc2NC(=S)NC(=O)c2ccco2)CC1 -4.33%
O=C1CCCC2=C1C(c1ccc(O)c(O)c1)Nc1ccc3ncccc3c12 (stereo not drawn) -2.14%
Cc1cccc(COc2ccc(/C=N/NC(=O)c3nnn(-c4nonc4N)c3COc3ccc(F)cc3)cc2)c1 8.39%
COc1ccc(C(C)=O)cc1CN(C)C 0.24%
CC1CC(C)CN(C(=O)c2ccc3ncsc3c2)C1 (stereo not drawn) 1.32%
CCN(C(=O)COC(=O)CNS(=O)(=O)c1ccc(SC)c([N+](=O)[O-])c1)C1CCCCC1 -3.89%
CCOC(=O)c1cnc(SC)nc1Sc1ccc(Cl)cc1Cl 4.46%
CC(C)(C)OC(=O)N1CCC[C@H]1c1nnc(SCc2cccc(Cl)c2)o1 0.496%
Oc1ccccc1C=Nc1ccccc1-c1nc2ccccc2[nH]1 0.308%
CCC(C)[C@H](NC(=O)[C@@H]1Cc2ccccc2CN1)C(=O)Nc1ccc2c(c1)OCO2 (stereo partly drawn) 0.254%
CC(=O)N(C(C)=O)N1C(=O)c2cccc3c(N4CCOCC4)ccc(c23)C1=O -9.94%
CC(=O)NC(C(=O)c1ccccc1)C(=O)c1ccccc1 -0.639%
COc1ccc(CCNC(=O)CCCNC(=O)Cn2cnc3sc(C)c(C)c3c2=O)cc1OC 0.831%
CC(C)N(C(=S)Nc1cccnc1)c1ccccc1 -1.45%
CCOC(=O)c1c(C)nc2cc(C)ccn12 -12.6%
CCOc1ccc(C(C)NC(=O)c2ccccc2OCc2c(C)noc2C)cc1OCC (stereo not drawn) -13%
Cc1ccc(NS(=O)(=O)c2ccc(C(=O)NCCCN3CCCC3=O)cc2)cc1 2.81%
Cc1c(C)n(CCC(=O)O)c2ccccc12 3.12%
CCNC(=O)COC(=O)c1cccc(Br)c1 0.804%
COc1ccc(N=Nc2nc3ccc(Br)cc3n2C)cc1 -10.5%
COC(=O)c1ccc(OCC(O)CN2CCC(C)CC2)cc1 (stereo not drawn) -1.1%
COc1ccc(OC2CCN(S(=O)(=O)c3ccc(OC)cc3)CC2)cc1 -1.17%
O=C(CCN1C(=O)/C(=C/c2ccco2)SC1=S)Nc1ccc(C(=O)O)c(O)c1 -10.2%
CCN(c1ccc(C)cc1C)S(=O)(=O)c1nnc(NC(=O)c2ccco2)s1 -0.978%
CCN(CC(=O)Nc1ccc(OC)cc1)C(=O)c1cc([N+](=O)[O-])ccc1N1CCOCC1 1.06%
O=C(/C=N/NC(=O)c1ccc(Cl)cc1Cl)c1ccccc1 2.06%
CC(OC(=O)CCN1C(=O)C2CC=CCC2C1=O)C(=O)Nc1ccc(F)cc1 (stereo not drawn) -1.54%
O=C(NCC1CCCO1)c1cccc(S(=O)(=O)N(Cc2ccccc2)c2ccccc2)c1 (stereo not drawn) 2.67%
CCCCN(C(=O)C(C)Oc1ccc(Br)cc1)c1c(N)n(CC(C)C)c(=O)[nH]c1=O (stereo not drawn) 2.89%

— PubChem BioAssay AID504725 (Broad Institute, 2011)
